# Laboratory results from PubChem BioAssay (Tox21).
# Unmarked numbers belong to inactive results. Results filed as inconclusive are left out. Where a call stands in place of a potency, no number is given. The source made the active and inactive calls. Unless noted, calls come from the whole dose curve; as a rule, active = well fitted curve in the direction sought with a large enough effect in the repeat runs; inconclusive = weak or mixed curves; inactive = no such curve, though single readings can be large; an effect the other way counts as inactive or inconclusive.
# Tests used:
# [1] = qHTS assay to identify small molecule agonists of the hypoxia (HIF-1) signaling pathway - cell viability counter screen (AID 1224844; calls by dose curve; note: nearly all actives have a fitted effect of over 50% in size)
# How it was run: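 CellTiter-Glo luminescence read-out, 30 min RT, taken in the same wells as the beta-lactamase HRE reporter assay; HRE-bla ME-180 cells, 0.5% dialyzed FBS, 17 hr compound treatment at 37C, 5% CO2.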
# [2] = qHTS assay to identify small molecule agonists of H2AX (AID 1224845; active = well fitted activation curve with a large enough effect in the signal ratio in the repeat runs, not every such curve was filed as active; the % refers to the signal ratio)
# How it was run: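 Wild-type CHO-K1 cells plated overnight, then exposed 3 hr at 37C to compounds at 15 concentrations (0.76% DMSO). Lysed, then HTRF anti-pH2AX(S139)-cryptate/anti-H2AX-d2 detection after 24 hr at room temperature; emissions 665 and 620 nm.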
# [3] = qHTS assay to identify small molecule agonists of H2AX - cell viability counter screen (AID 1224847; calls by dose curve; note: top concentration of the series differs between compounds; nearly all actives have a fitted effect of over 30% in size)
# How it was run: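 Wild-type CHO-K1 cells (10% FBS medium) were plated overnight at 37C, exposed to compounds at 15 concentrations for 3 hr at 37C (0.76% DMSO final), and viability was read as CellTiter-Glo luminescence after 30 min at room temperature.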
# [4] = qHTS assay to identify small molecule antagonists of the estrogen related receptor (ERR) signaling pathway from Tox21 library (AID 1224848); note: nearly all actives have a fitted effect of over 50% in size; note: potency is the fitted concentration of half-maximal effect
# How it was run: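 Tox21 10K compounds in DMSO tested for ERR pathway antagonism in NTP's ERR cell line; 18 h, 37 C exposure; ONE-Glo luminescence.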
# [5] = qHTS assay to identify small molecule agonists of the estrogen related receptor (ERR) signaling pathway from Tox21 library (AID 1224849; calls by dose curve; note: nearly all actives have a fitted effect of over 15% in size); settings: ERR reporter cell line, ONE-Glo luciferase, 18 h; at 92.4 µM (top of the series) unless noted
# How it was run: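 Luminescence readout (ONE-Glo, 30 min RT) after 18 h compound exposure at 37 C of NTP-supplied ERR reporter cells; cells were plated 6 h before compound addition by pin tool.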
# [6] = qHTS RealTime-Glo MT Cell Viability Assay in HepG2 cells - 24 hour (AID 1224867); note: nearly all actives have a fitted effect of over 50% in size
# How it was run: (§1)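 Viability was tracked continuously by NanoLuc luminescence from prosubstrate reduced by living HepG2 cells, at successive time points over 40 h of compound exposure. Cells with reagent were preincubated 5 h at 37 °C before compound addition.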
# [7] = qHTS RealTime-Glo MT Cell Viability Assay in HEK293 cells - 32 hour (AID 1224868); note: nearly all actives have a fitted effect of over 50% in size; note: potency is the fitted concentration of half-maximal effect
# How it was run: (§2)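 Viability tracked continuously by luminescence as live cells reduce a prosubstrate for NanoLuc; HEK293 cells preincubated 5 h, compound-treated at 37 C, and read at 0, 8, 16, 24, 32 and 40 h.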
# [8] = qHTS RealTime-Glo MT Cell Viability Assay in HepG2 cells - 40 hour (AID 1224870); note: nearly all actives have a fitted effect of over 50% in size
# How it was run: (§3)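 HepG2 cells mixed with RealTime-Glo MT reagents (NanoLuc plus cell-permeant prosubstrate) were seeded at 600 cells/well, incubated 5 h at 37 C/5% CO2, then pinned with compounds in DMSO; nonlytic luminescence tracked viability during 40 h treatment.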
# [9] = A CellTox Green Cytotoxicity Assay to monitor cytotoxicity in HEK293 cells - 40 hour (AID 1224871); note: nearly all actives have a fitted effect of over 45% in size
# How it was run: (§4)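 Read-out: fluorescence of a cell-impermeant cyanine dye staining DNA of dead cells, proportional to cytotoxicity. HEK293, 600 cells/well with reagent, compound (23 nL DMSO) added after 5 h; reads at 0, 8, 16, 24, 32, 40 h.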
# [10] = qHTS RealTime-Glo MT Cell Viability Assay in HEK293 cells - 16 hour (AID 1224872); note: nearly all actives have a fitted effect of over 50% in size; note: potency is the fitted concentration of half-maximal effect
# How it was run: as §2
# [11] = qHTS RealTime-Glo MT Cell Viability Assay in HepG2 cells - 8 hour (AID 1224873); note: nearly all actives have a fitted effect of over 55% in size
# How it was run: as §3
# [12] = A CellTox Green Cytotoxicity Assay to monitor cytotoxicity in HEK293 cells - 24 hour (AID 1224875); note: nearly all actives have a fitted effect of over 45% in size; note: potency is the fitted concentration of half-maximal effect
# How it was run: as §4
# [13] = A CellTox Green Cytotoxicity Assay to monitor cytotoxicity in HepG2 cells - 16 hour (AID 1224876); note: nearly all actives have a fitted effect of over 45% in size; note: potency is the fitted concentration of half-maximal effect
# How it was run: (§5)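 HepG2, 600 cells/well premixed w/ CellTox Green; 5 h settle, 37 C/5% CO2; pintool cpd add (DMSO); 37 C, 40 h; fluorescence read at 0, 8, 16, 24, 32, 40 h.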
# [14] = qHTS RealTime-Glo MT Cell Viability Assay in HepG2 cells - 32 hour (AID 1224877); note: nearly all actives have a fitted effect of over 55% in size
# How it was run: as §1
# [15] = A CellTox Green Cytotoxicity Assay to monitor cytotoxicity in HepG2 cells - 24 hour (AID 1224878); note: nearly all actives have a fitted effect of over 45% in size; note: potency is the fitted concentration of half-maximal effect
# How it was run: as §5
# [16] = A CellTox Green Cytotoxicity Assay to monitor cytotoxicity in HepG2 cells - 40 hour (AID 1224879); note: nearly all actives have a fitted effect of over 40% in size; note: potency is the fitted concentration of half-maximal effect
# How it was run: as §5
# [17] = qHTS assay to identify small molecule agonists of the hypoxia (HIF-1) signaling pathway (AID 1224846; active = well fitted activation curve with a large enough effect in the signal ratio in the repeat runs, not every such curve was filed as active; the % refers to the signal ratio)
# How it was run: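 Beta-lactamase FRET read-out (CCF4-AM substrate) from ME-180 cells carrying an HRE-driven bla reporter, after 17 hrs compound exposure at 37C/5% CO2. Cells were seeded at 2,000 per well in 0.5% dialyzed FBS medium and preincubated 5 hrs.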
# [18] = qHTS RealTime-Glo MT Cell Viability Assay in HEK293 cells - 40 hour (AID 1224874); settings: RealTime-Glo luminescence; max response: hits give low values; note: nearly all actives have a fitted effect of over 50% in size; note: potency is the fitted concentration of half-maximal effect
# How it was run: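 Luminescence readout at each listed time point; HEK293, 600 cells/well, RealTime-Glo MT reagent added with cells; compounds pinned (23 nL in DMSO) after 5 h at 37 C; continuous culture at 37 C.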
# [19] = A CellTox Green Cytotoxicity Assay to monitor cytotoxicity in HEK293 cells - 0 hour (AID 1224869); note: nearly all actives have a fitted effect of over 50% in size
# How it was run: as §4
Compound,Potency [1],Potency [2],Potency [3],Potency [4],"activity change, positive = activation [5]",Potency [6],Potency [7],Potency [8],Potency [9],Potency [10],outcome [11],Potency [12],Potency [13],Potency [14],Potency [15],Potency [16],outcome [17],max response [18],Potency [19],Potency [18]
O=C(O[C@@H](C(=O)O)[C@@H](OC(=O)c1ccccc1)C(=O)O)c1ccccc1,inactive,inactive,inactive,inactive,-13.3%,inactive,inactive,inactive,inactive,inactive,inactive,inactive,inactive,inactive,inactive,inactive,–,–,–,–
CCCCCOc1ccc(C2SC(=O)NC2=O)cc1OCC (stereo not given),inactive,–,inactive,–,–,inactive,inactive,inactive,inactive,inactive,inactive,inactive,–,inactive,–,–,inactive,-9.78%,–,–
Nc1ccc(Oc2ccc(N)c(N)c2)cc1,inactive,–,inactive,inactive,53.1% (active),inactive,–,–,inactive,–,–,inactive,inactive,inactive,–,–,inactive,–,inactive,–
NC(=O)Cc1cccc(C(=O)c2ccccc2)c1N,inactive,inactive,inactive,–,–,inactive,inactive,inactive,inactive,inactive,inactive,inactive,inactive,inactive,–,inactive,inactive,-24.1%,inactive,–
O=C1CCN(c2ccccc2)N1,inactive,–,inactive,17.3 µM (active),-36.4%,inactive,inactive,inactive,inactive,inactive,inactive,inactive,inactive,inactive,inactive,inactive,–,4.28%,inactive,–
CCC(=O)c1ccc2c(c1)N(CCCN(C)C)c1ccccc1S2,inactive,–,inactive,–,–,inactive,16.9 µM (active),inactive,–,10.7 µM (active),inactive,inactive,–,inactive,–,–,–,–,inactive,19 µM (active)
CCN(O)CC,inactive,inactive,inactive,–,–,inactive,inactive,inactive,inactive,inactive,inactive,inactive,inactive,inactive,–,inactive,inactive,12.4%,inactive,–
CC(C)NCC(O)COc1ccc(CCOCC2CC2)cc1 (stereo not given),inactive,–,inactive,–,–,inactive,inactive,inactive,inactive,inactive,inactive,inactive,inactive,inactive,inactive,inactive,–,-6.16%,inactive,–
O=C1N(c2ccccc2)c2ccccc2C1(Cc1ccncc1)Cc1ccncc1,inactive,inactive,inactive,inactive,5.08% [at 42.5 µM],inactive,inactive,inactive,inactive,inactive,inactive,inactive,inactive,inactive,inactive,inactive,–,5.52%,inactive,–
Cc1cc(S(=O)(=O)O)c(N)cc1Cl,inactive,inactive,inactive,–,–,inactive,inactive,inactive,inactive,inactive,inactive,inactive,inactive,inactive,inactive,inactive,–,-1.1%,inactive,–
C=CC(C)(O)CC/C=C(\C)CCC=C(C)C (stereo not given),inactive,inactive,inactive,–,–,inactive,inactive,inactive,–,inactive,inactive,54.9 µM (active),17.4 µM (active),inactive,21.9 µM (active),21.9 µM (active),inactive,-1.81%,inactive,–
CCN(CC)C(=O)N(CC)CC,inactive,inactive,inactive,–,–,inactive,inactive,inactive,inactive,inactive,inactive,inactive,inactive,inactive,inactive,inactive,–,4.58%,inactive,–
